Records with an inconclusive call do not appear. Calls of active or inactive are those of the source. Unless noted, the call rests on the fitted dose curve.
Tests used:
[1] = Primary qHTS for inhibitors of SARS-S pseudo-typed particle cell entry (AID 1479145); further: nearly all actives have a fitted effect of over 45% in size; further: potency means the concentration at half of the fitted maximal effect
[2] = Primary qHTS for Huh7 cytotoxicity: counterscreen for inhibitors of MERS-S pseudotyped particle cell entry (AID 1479147); further: potency means the concentration at half of the fitted maximal effect
[3] = Primary qHTS for inhibitors of MERS-S pseudo-typed particle cell entry (AID 1479149); further: nearly all actives have a fitted effect of over 60% in size; further: potency means the concentration at half of the fitted maximal effect
[4] = target: Calcium and integrin-binding protein 1 (Homo sapiens) (UniProt Q99828); test: Validation qHTS for Identification of Calcium Integrin Binding protein 1 (CIB1) Competitor (AID 1508618; active means well fitted curve in the direction sought with a large enough effect; an effect the other way counts as inactive or inconclusive)
Outline: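 In this qHTS validation, the LOPAC set (up to 114 uM) was tested for blocking CIB1 binding to a fluorescein-tagged alphaIIb peptide, with FP detection at 480/540 nm.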

[5] = target: Calcium and integrin-binding protein 1 (Homo sapiens) (UniProt Q99828); test: Primary qHTS for Identification of Calcium Integrin Binding Protein 1 (CIB1) Competitor (AID 1508620; active means well fitted curve in the direction sought with a large enough effect; an effect the other way counts as inactive or inconclusive;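 further: GST tagged CIB1 binding a fluorescein labelled alphaIIb integrin peptide tracer; top concentration of the series differs between compounds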)
Outline: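 CIB1-GST (1 uM final) and compound incubated 15 min at room temperature before adding FITC-alphaIIb peptide tracer (100 nM final). Competition for binding read by fluorescence polarization (ex 480, em 540) after another 15 min at room temperature.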

[6] = Primary qHTS for Vero E6 cytotoxicity: counterscreen for inhibitors of SARS-S pseudo-typed particle cell entry (AID 1479150)
[7] = Primary qHTS for inhibitors of La Crosse Virus (LACV) - induced cell death in SH-SY5Y cells (AID 1508616; active means well fitted curve in the direction sought with a large enough effect; an effect the other way counts as inactive or inconclusive;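 further: top concentration of the series differs between compounds; higher means more rescue of cells from virus-induced death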)
Outline: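 Readout was luminescence from ATPLite 1step added after a 6-day LACV infection (0.01 MOI) of SH-SY5Y cells that had received pin-transferred compound 24 hr after seeding.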

[8] = Confirmatory qHTS for VERO E6 Cytotoxicity Assay: Counterscreen for SARS-CoV-2 CPE Assay (AID 1508605); further: series mostly up to about 20 µM; nearly all actives have a fitted effect of over 60% in size
[9] = Confirmatory qHTS for activators (rescue) of SARS-CoV-2 Cytopathic Effect (CPE) (AID 1508606); further: nearly all actives have a fitted effect of over 70% in size; further: potency means the concentration at half of the fitted maximal effect

Measured: Potency

Calcium and integrin-binding protein 1 (Homo sapiens), sequence (Q99828 whole entry, looked up): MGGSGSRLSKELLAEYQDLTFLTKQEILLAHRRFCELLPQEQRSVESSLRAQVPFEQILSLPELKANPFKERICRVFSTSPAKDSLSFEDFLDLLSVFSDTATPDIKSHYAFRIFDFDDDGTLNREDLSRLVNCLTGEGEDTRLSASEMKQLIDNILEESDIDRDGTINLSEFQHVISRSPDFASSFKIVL

C[C@@H]1O[C@@H](O[C@H]2C[C@@H](O)[C@]3(CO)[C@H]4[C@H](O)C[C@]5(C)[C@@H](C6=CC(=O)OC6)CC[C@]5(O)[C@@H]4CC[C@]3(O)C2)[C@H](O)[C@H](O)[C@H]1O
inactive: [1] | [3] | [4] | [5]
active: [2] 1.26 µM

O=C1CC[C@@]2(O)[C@H]3Cc4ccc(O)c5c4[C@@]2(CCN3CC2CC2)[C@H]1O5
not listed: [4] | [8] | [9]
inactive: all other assays above

CC(=O)Nc1cc([As](=O)(O)O)ccc1O
inactive: [1] | [2] | [3] | [6] | [5]

CCCCc1oc2ccc(NS(C)(=O)=O)cc2c1C(=O)c1ccc(OCCCN(CCCC)CCCC)cc1
active: [1] 22.4 µM | [3] 17.8 µM

CCN(CC)CCCC(C)Nc1ccnc2cc(Cl)ccc12 (centres undefined)
inactive: [1] | [2] | [6]

CC(C)C[C@H](NC(=O)[C@H](CCc1ccccc1)NC(=O)CN1CCOCC1)C(=O)N[C@@H](Cc1ccccc1)C(=O)N[C@@H](CC(C)C)C(=O)[C@@]1(C)CO1
inactive: [3]
active: [1] 1 µM

Nc1[nH]c(=O)ncc1F
inactive: [1] | [2] | [6]

CCCCNc1ccc(C(=O)OCCOCCOCCOCCOCCOCCOCCOCCOCCOC)cc1
inactive: [1] | [2] | [6]

COc1ccccc1Oc1c(NS(=O)(=O)c2ccc(C(C)(C)C)cc2)nc(-c2ncccn2)nc1OCCO
inactive: [1] | [2] | [6]

Cn1cnc([N+](=O)[O-])c1Sc1ncnc2nc[nH]c12
inactive: [1] | [2] | [6]

CC(=O)O[C@]1(C(C)=O)CC[C@H]2[C@@H]3C=C(C)C4=CC(=O)CC[C@]4(C)[C@H]3CC[C@@]21C
inactive: [1] | [2] | [6]

CC(C)NCC(O)c1ccccc1Cl (centres undefined)
inactive: [1] | [2] | [3] | [6] | [5]

Cc1ccc(NC(=O)c2ccc(CN3CCN(C)CC3)cc2)cc1Nc1nccc(-c2cccnc2)n1
inactive: [2] | [6] | [8]
active: [1] 12.6 µM | [9] 8.91 µM

O=C1c2cccc3c2[C@H](CCC3)CN1[C@@H]1CN2CCC1CC2
inactive: [1] | [2] | [6]

O=[N+]([O-])c1cc([As](=O)(O)O)ccc1O
inactive: [1] | [2] | [3] | [6] | [5]

Nc1ccncc1
not listed: [7] | [8] | [9]
inactive: all other assays above

O=c1[nH]c2ccccc2n1C1CCN(CCCC(c2ccc(F)cc2)c2ccc(F)cc2)CC1
inactive: [2] | [6] | [7] | [4] | [5]
active: [1] 11.2 µM

Cn1cc(C2=C(c3cn(C4CCN(Cc5ccccn5)CC4)c4ccccc34)C(=O)NC2=O)c2ccccc21
inactive: [1] | [2] | [3] | [6] | [5]

C[C@]12CC[C@H]3[C@@H](CCC4=CC(=O)CC[C@@H]43)[C@@H]1CC[C@@H]2OC(=O)CCc1ccccc1
inactive: [1] | [2] | [3] | [6] | [5]

N[C@@H](Cc1ccc(N(CCCl)CCCl)cc1)C(=O)O
active: [1] 31.6 µM
inactive: [2] | [3] | [6] | [5]

C#CCN(C)[C@H](C)Cc1ccccc1
inactive: [1] | [2] | [3] | [6] | [5]

CC(C)=CC1C(C(=O)OCc2cccc(Oc3ccccc3)c2)C1(C)C (centres undefined)
inactive: [1] | [2] | [3] | [6] | [5]

NCC(O)c1ccc(O)cc1 (centres undefined)
not listed: [7] | [8] | [9]
inactive: all other assays above

CCCC(CCC)C(=O)O
inactive: [1] | [2] | [6]

CC(C)(C)CC(C)(C)c1ccc(O)cc1
inactive: [1] | [2] | [3] | [7] | [5]

NCC1(CC(=O)O)CCCCC1
not listed: [7] | [8] | [9]
inactive: all other assays above

FC(F)(F)c1cccc(C2=CCN(CCc3ccc4ccccc4c3)CC2)c1
not listed: [4] | [8] | [9]
inactive: all other assays above

O=c1c(O)c(-c2ccc(O)c(O)c2)oc2cc(O)cc(O)c12
inactive: [1] | [2] | [6]

OCCN1CCN(CCCN2c3ccccc3Sc3ccc(Cl)cc32)CC1
active: [1] 14.1 µM
inactive: [6] | [9]

COc1c(C)c2c(c(O)c1C/C=C(\C)CCC(=O)O)C(=O)OC2
inactive: [1] | [6]

CC(C)c1c(C(=O)Nc2ccccc2)c(-c2ccccc2)c(-c2ccc(F)cc2)n1CC[C@@H](O)C[C@@H](O)CC(=O)O
inactive: [2] | [3]
